# Results as given in PubChem BioAssay AID651699 (Sanford-Burnham Center for Chemical Genomics, 2012).
# The whole screen tested about 360,000 compounds, of which about 2,100 (0.58%) were called active. For the sample, actives were picked, then their nearest neighbours and some compounds at random. Values without a mark were called inactive. Cut-off read from the data, not from the text of the source: active = inhibition above about 36%; inactive = the rest.
# Target: NEDD8-conjugating enzyme Ubc12 (Homo sapiens) + NEDD8-activating enzyme E1 regulatory subunit (Homo sapiens) (UniProt P61081+Q13564)
# Sequence (P61081 whole entry, looked up): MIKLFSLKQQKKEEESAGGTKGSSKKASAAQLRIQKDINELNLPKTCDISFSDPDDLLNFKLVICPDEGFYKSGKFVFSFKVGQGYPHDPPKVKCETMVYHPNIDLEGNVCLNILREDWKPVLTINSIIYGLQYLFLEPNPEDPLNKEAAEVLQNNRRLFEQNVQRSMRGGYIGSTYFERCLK
# Sequence (Q13564 whole entry, looked up): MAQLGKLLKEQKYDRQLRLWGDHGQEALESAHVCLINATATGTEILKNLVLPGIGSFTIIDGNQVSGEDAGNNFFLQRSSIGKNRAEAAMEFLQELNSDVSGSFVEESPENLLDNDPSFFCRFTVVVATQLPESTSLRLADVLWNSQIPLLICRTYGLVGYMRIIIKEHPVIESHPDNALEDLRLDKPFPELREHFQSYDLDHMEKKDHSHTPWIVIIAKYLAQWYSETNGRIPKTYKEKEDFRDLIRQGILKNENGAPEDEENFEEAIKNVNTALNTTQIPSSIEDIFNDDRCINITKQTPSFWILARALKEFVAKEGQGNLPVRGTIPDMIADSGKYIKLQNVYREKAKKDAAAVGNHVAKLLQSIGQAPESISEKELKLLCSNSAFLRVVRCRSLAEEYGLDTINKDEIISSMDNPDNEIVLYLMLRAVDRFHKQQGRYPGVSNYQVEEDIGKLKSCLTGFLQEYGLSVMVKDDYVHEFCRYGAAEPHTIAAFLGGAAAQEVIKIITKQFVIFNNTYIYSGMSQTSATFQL
# Test: NEDD8 transfer onto cullin, blockade – biochemical, TR-FRET, uHTS, NAE and Ubc12, primary screen (AID 651699)
# Details: TR-FRET cullin neddylation, at 25 µM, hits give high values
row,SMILES,inhibition
1,CCOc1ccc(/C=N/NC(=O)C(C)Sc2ccccn2)cc1OCC (configuration not stated),-5.74%
2,CC(C)c1ccc(CC(=O)N2CCC2(C)C(=O)NS(=O)(=O)c2ccc(C(C)(C)C)cc2)cc1 (configuration not stated),-0.27%
3,CC1CCN(C(=O)CN(c2ccc(Oc3ccccc3)cc2)S(C)(=O)=O)CC1,0.77%
4,CC(=O)NCCc1ccc(S(=O)(=O)Nc2ccc(C)c(S(=O)(=O)N3CCOCC3)c2)cc1,0.16%
5,O=C(N/N=C/c1ccccc1O)C1CCCC1,44.9% (active)
6,C=CCN1C(=O)C(O)(CC(=O)c2ccccn2)c2ccccc21 (configuration not stated),1.24%
7,COc1ccc(-n2cc(CN(C)Cc3n[nH]c(=O)[nH]3)c(-c3cccc(F)c3)n2)cc1,47.7% (active)
8,CCSC1=NCCN1S(=O)(=O)c1ccc(F)cc1,8.82%
9,C=CCn1c(SCc2nnc(-c3ccccc3)o2)nnc1C(O)c1ccccc1 (configuration not stated),5.64%
10,CCOc1cc(C(=O)Nc2ccc(S(=O)(=O)Nc3cnc4ccccc4n3)cc2)cc(OCC)c1OCC,6.73%
11,COc1ccc(-c2cc3c(c4c2ccn4C)C2CCC3C2)cn1 (configuration not stated),-50.3%
12,COc1cc(NC(=O)CCNC(=O)Cn2ccc3ccccc3c2=O)cc(OC)c1OC,5.61%
13,CC(=O)Nc1nc(C)c(-c2csc(Nc3ccc(S(N)(=O)=O)cc3)n2)s1,77% (active)
14,CCN(CC)C(=O)C1=C(C)N(Cc2ccc(C(C)(C)C)cc2)C(=O)C(CC(=O)NCc2cccc3ccccc23)C1 (configuration not stated),-9.92%
15,CNC(=S)NNC(=O)c1oc2nc(-c3ccccc3)cc(-c3ccco3)c2c1N,29.8%
16,CN(C)c1ccc(/C=N/Nc2cc(N3CCOCC3)nc(N3CCOCC3)n2)cc1,53.4% (active)
17,CC(OC(=O)/C=C/c1ccccc1)C(=O)Nc1ccc(C(N)=O)cc1 (configuration not stated),9.24%
18,O=C(Nc1c(-c2ccccc2)nc2c(Br)cc(Br)cn12)c1ccco1,-168%
19,CCCn1c(=O)c(-c2ccccc2)c(O)c2ccccc21,44.3% (active)
20,CC(C)Cc1nc(Cl)c(C#N)c2c1CCC2,-5.13%
21,CCOc1ccc2[nH]c(=O)c(CN(Cc3nnnn3Cc3ccccc3)CC3CCCO3)cc2c1 (configuration not stated),48% (active)
22,CC(C)C[C@H]1CNC(=O)C(=O)N1C[C@@H]1CCCN1C[C@H](Cc1ccccc1)N1C[C@H](CC(C)C)N(CC2CCCCCC2)C(=O)C1=O,7.12%

row,SMILES,inhibition
1,O=[N+]([O-])c1ccc2c(c1)C(O)n1nc(-c3ccccc3)nc1S2 (configuration not stated),-7.67%
2,CCN(CC(=O)Nc1c(F)cccc1F)C(=O)c1ccc(-c2ccc(C(C)=O)cc2)o1,71.9% (active)
3,O=C(CN1CCN(c2ccccc2O)CC1)NC(=O)NCc1ccccc1,1.32%
4,O=C(N[C@H]1C/C=C\C(c2ccc(F)cc2)N(Cc2ccccc2)C(=O)C1)OCC1c2ccccc2-c2ccccc21 (some centres not stated),-23.7%
5,CCOc1ccc(Cl)cc1-c1cc(C(=O)NCc2cccs2)[nH]n1,-0.82%
6,CN(CC(=O)Nc1cccc(F)c1)C(=O)C1CC(=O)N(CCc2ccccc2)C1 (configuration not stated),-1.18%
7,Cn1c(=O)c(Sc2ccc(Cl)cc2)c(O)c2ccccc21,-5.74%
8,CC1=CC2=NC(=O)/C(=C/c3coc4ccccc4c3=O)C(=N)N2O1,-38.8%
9,Cc1c(Cl)cccc1NC(=O)[C@@]1(CC(=O)O)CC(/C=C/c2ccccc2)=NO1,-0.33%
10,CC(=O)NS(=O)(=O)c1ccc(N/C(N)=N/c2nc(C)cc(C)n2)cc1,-11.7%
11,CCC(C)c1ccc(NC(=S)NCc2ccccn2)cc1 (configuration not stated),3.21%
12,CC(C)CC1(C)NC(=O)N(CC(=O)Nc2ccc3c(c2)OCCO3)C1=O (configuration not stated),-8.52%
13,Cc1ncc(CO)c(/C=N/NC(=O)c2cccc(S(=O)(=O)N3CCCC3)c2)c1O,47.2% (active)
14,O=C1N[C@H](Cc2c[nH]c3ccccc23)COC(=O)[C@H](Cc2ccc(F)cc2)C/C=C\C[C@H]1CC(=O)N(CCO)Cc1ccccc1,-4.67%
15,COc1cccc(/C=C/C(=O)OCC(=O)N2CCN(c3ccccc3)CC2)c1,31.1%
16,COc1ccc2c(c1OC)C(=O)N(c1ccc(O)cc1)C2,14.7%
17,Cc1ccc(N/N=C2\COC(C)(C)CC2=O)cc1,0.52%
18,COc1cccc(C2CC(c3cccs3)=NN2C(=O)CSC2=NCCS2)c1OC (configuration not stated),47.3% (active)
19,COc1ccc2c(c1)C(C)=CC(C)(C)N2C(=O)Nc1ccccc1,41.3% (active)
20,Cc1nn(-c2ccccc2)c(NC(=O)c2cccs2)c(-c2ccc(Cl)cc2)c1=O,5.28%
21,COc1ccc(N2CCN(C(c3cc4ccc(C)cc4[nH]c3=O)c3nnnn3C3CCCC3)CC2)cc1 (configuration not stated),8.39%
22,CCN(CC)c1ccc(/C=N/NC(=O)CNC(=O)c2cccs2)cc1,55.1% (active)

row,SMILES,inhibition
1,COc1ccc(CN(CC(=O)NC2CCCC2)C(=O)CCC(=O)Nc2cc(C)on2)cc1,6.41%
2,CCOc1ccc(NC(=O)C2CCCN(C(=O)Nc3ccccc3)C2)cc1 (configuration not stated),-6.95%
3,COc1ccc2oc(C(=O)OCC(=O)N(CC(C)C)c3c(N)n(Cc4ccccc4)c(=O)[nH]c3=O)c(C)c2c1,44.4% (active)
4,C=CCC(CC=C)(C(N)=O)c1ccccc1,-5.36%
5,COc1ccc(C2CC(c3cccs3)=NN2C(=O)COC(=O)c2cc3ccccc3cc2O)cc1OC (configuration not stated),0.97%
6,O=C(CNC(=O)c1cccnc1)N/N=C/c1cc(Br)c(O)c(Br)c1,5.12%
7,COc1c(C(C)C)oc2cc3oc(=O)ccc3cc12,36.1%
8,Cc1ccnc(NC(=O)C(C)N2C(=O)c3ccccc3C2=O)c1 (configuration not stated),9.23%
9,C=CCn1c(COc2cccc3cccnc23)nnc1SCC(=O)OC,46.5% (active)
10,O=C(NCc1cccc(Cl)c1)C1=CC=CN2CCS(=O)(=O)N=C12,33% (active)
11,Cc1cc(C)cc(NC(=S)NCCCN2CCOCC2)c1,0.98%
12,Cc1cccc(N)c1SC1CCCCC1O (configuration not stated),6.45%
13,CCN(CC(=O)Nc1c(F)cccc1F)C(=O)c1cnc(C)cn1,-6.81%
14,COCCn1c(C)cc(C(=O)CSc2nnc(C3CC3)n2C2CC2)c1C,2.64%
15,CC(C)(C)NS(=O)(=O)CC12CCC(CC1=O)C2(C)C (configuration not stated),4.11%
16,CCOCCCNC(=O)C(NC(=O)CNC(=O)c1ccccc1)c1ccc(C)cc1 (configuration not stated),2.03%
17,COc1ccc(Cl)cc1NC(=O)CN(C)C(=O)c1ccc2n[nH]nc2c1,7.09%
18,NC(=O)C1(C(N)=O)OC1c1ccc(Cl)cc1Cl (configuration not stated),-3.19%
19,CC1CCCC(NC(=O)CN2CCN(Cc3ccc(Cl)cc3)C2=O)C1C (configuration not stated),5.5%
20,Cc1noc(C)c1C(=O)OCC(=O)/C=C1\N(C)c2ccccc2C1(C)C,43.7% (active)
21,CCC(C)(C(=O)NC1CCCC1)N(C(=O)CNC(C)=O)c1ccc(C)cc1 (configuration not stated),-5.51%
22,CCOc1ccc2[nH]c(C(=O)N/N=C/c3cccc(OC)c3OC)cc2c1,45.1% (active)

row,SMILES,inhibition
1,CC(C)c1cc(C(=O)N/N=C/c2ccoc2)c(O)c(C(C)C)c1,49.1% (active)
2,COc1ccc2c(c1OC)C(=O)N(c1ncn[nH]1)C2,39.8% (active)
3,COc1ccc(OC)c(/C=N/NC(=O)c2ccc[n+](CC(=O)c3ccccc3)c2)c1,-1.66%
4,COc1ccccc1N1CCN(C(=O)C(=O)N/N=C/c2ccccc2F)CC1,-4.11%
5,COc1ccc(C2C(C#N)=C(N)N(c3ncn[nH]3)C3=C2C(=O)CCC3)cc1 (configuration not stated),-6.24%
6,Cc1ccc(O)c(NC(=O)c2cc(-c3ccco3)on2)c1,5.21%
7,CC1CCC2CCCCC2N1C(=O)c1cc([N+](=O)[O-])cc([N+](=O)[O-])c1 (configuration not stated),-35.2%
8,COc1cccc(OC)c1C(=O)Nc1ccc(Cc2ccncc2)cc1,7.29%
9,O=C1c2ccccc2S(=O)(=O)c2cc(N3CCN(c4ccccn4)CC3)ccc21,-31.5%
10,CC(=O)c1ccc(NC(=O)c2ccc(-n3cncn3)c([N+](=O)[O-])c2)cc1,-41.9%
11,CCCCc1cc2c(s1)CCCC/C2=N/O,-11.4%
12,COc1ccc2oc(C(=O)N(CC(C)C)C3CCS(=O)(=O)C3)c(C)c2c1 (configuration not stated),2.83%
13,CC1=C(C(=O)OCC2CCCCC2)C(c2ccc(F)cc2)NC(=O)N1 (configuration not stated),10.3%
14,CCOc1cc(/C=N/NC(=O)c2ccncc2)cc(Br)c1O,-8.9%
15,C=CCn1c(COc2ccc(F)cc2)nnc1SCC(=O)Nc1cccc(S(N)(=O)=O)c1,5.06%
16,COc1ccc(OC)c(NC(=O)CSc2nc(N)c(-c3ccccc3)c(=O)[nH]2)c1,26.4%
17,CC(C)CN(C(=O)COC(=O)c1ccc(Cl)c(N)c1)c1c(N)n(Cc2ccccc2)c(=O)[nH]c1=O,30.6%
18,C=CCOC(=O)C1=C(C)N=C2SCCC(=O)N2C1/C=C/c1ccccc1OC (configuration not stated),-7.53%
19,COc1ccc(N(CC(=O)N/N=C/c2cccc3c2OCCO3)S(=O)(=O)c2ccc(NC(C)=O)cc2)cc1,38.9% (active)
20,N#Cc1cccc(OC(=O)c2ccc3c(=O)n4c(nc3c2)CCC4)c1,-4.93%
21,Cc1ccc(O)c(/C=N/NC(=O)COc2ccc3c(C)cc(=O)oc3c2)c1,17%
